From PubChem BioAssay
U2OS ROS induce = ROS inducers in U2OS cancer cells, primary screen, cell-based, H2DCF-DA fluorescence. ROS induction (% of piperlongumine), % at 10 µM. 2% of 46,000 active. AID 624156, 2012. U2OS ROS induction; in the data active = ROS induction above about 79%, passing the limit was not always enough;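 note: 0% = DMSO vehicle median and 100% = reference compound median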
The depositor's hits bear a star. Shown is part of a subset that was picked to be rich in hits.

SMILES	U2OS ROS induce
Cc1onc(-c2ccccc2Cl)c1C(=O)NCC12CC3CC(CC(C3)C1)C2	8.0
CC1=CN2C(=N)/C(=C/c3cc(C)n(Cc4ccccc4)c3C)C(=O)N=C2S1	13.1
CC1CCCC(NC(=O)CNC(=S)N(Cc2ccc(F)cc2)C2CCCCC2)C1C (stereo unspecified)	51.1
N#Cc1c(Nc2ccccc2)sc2c(N)nc(N)nc12	24.0
O=C(CN1C(=O)CSc2ccc(C(F)(F)F)cc21)Nc1cccc(C(F)(F)F)c1	-24.7
C[C@@H]1CN([C@@H](C)CO)C(=O)Cc2cc(NS(=O)(=O)c3ccccc3)ccc2O[C@@H]1CN(C)C(=O)Nc1cccc2ccccc12	-3.2
COC(=O)CNC(c1ccccc1)c1cc(Br)ccc1NC(=O)c1ccccc1Cl (stereo unspecified)	97.1*
O=C(CCCN1C(=O)/C(=C\c2cccs2)SC1=S)Nc1ccc(O)cc1	2.6
c1ccc(-c2ccc3c(n2)CCc2ccccc2-3)cc1	107.3*
O=C1OC2(CCCCC2)OC(=O)C1=CNc1ccc(Cl)cc1C(F)(F)F	-9.7
O=C(NCC12CC3CC(CC(C3)C1)C2)N1CCN(CCO)CC1	-4.5
COC(=O)c1cccc(C(=O)Nc2ccc(F)cc2)n1	6.2
C/C=C/C=C/C(=O)c1cc(C)c(O)c(C)c1O	101.9*
C=CCN1C(=O)[C@@]2(O[C@@H](CCO)[C@H]([Si](C)(C)c3ccc(OC)cc3)[C@H]2C)c2cc(I)ccc21	93.6*
COc1cccc(NC(=O)Cn2ncc3c4ccccc4n(C)c3c2=O)c1	-9.4
C[C@H]1CN([C@@H](C)CO)C(=O)Cc2cc(NS(=O)(=O)c3cn(C)cn3)ccc2O[C@H]1CN(C)C(=O)Nc1cccc2ccccc12	121.1*
COC(=O)C1=C(C)NC(C)=C(C(=O)OC)C1c1ccc(C(C)C)cc1	12.6
CC(C)(C)c1[nH]nc2c1C(c1ccc(OC(=O)c3ccccc3Cl)cc1)C(C#N)=C(N)O2 (stereo unspecified)	-8.8
C[C@@H]1CCCCO[C@@H](CN(C)C(=O)Nc2cccc3ccccc23)[C@@H](C)CN([C@H](C)CO)C(=O)c2cc(NC(=O)Cc3ccccc3)ccc2O1	176.8*
Cc1ccc(-c2csc(-c3ccc(C(F)(F)F)cc3)n2)cc1	-9.8
C=CCN1C(=O)[C@@]2(O[C@@H](CCO)[C@H]([Si](C)(C)c3ccc(OC)cc3)[C@H]2C)c2cc(N3CCOC3=O)ccc21	19.0
CCOC(=O)c1ccc(NC(=O)c2oc3c(c2C)-c2nn(Cc4ccc(C)cc4)cc2CC3)cc1	-16.6
COc1cc(-c2noc(-c3c(-c4ccccc4Cl)noc3C)n2)cc(OC)c1OC	117.4*
CCOC(=O)/C(C#N)=C1/CCCN1	-10.0
COc1ccc(CCNC(=O)CCn2c(SCC#N)nc3ccccc3c2=O)cc1OC	24.0
SMILES	U2OS ROS induce
Cc1ccc(-n2cnc3cc(NC(=O)c4ccccc4)ccc32)cc1	19.4
C[C@@H]1CN([C@H](C)CO)C(=O)Cc2cc(NC(=O)Nc3ccc4c(c3)OCO4)ccc2O[C@@H]1CN(C)CC1CCCCC1	4.3
CC1(O)N(CCc2ccccc2)C(=O)OC12CCCCC2 (stereo unspecified)	12.3
COc1ccccc1NC(=O)CSc1nncn2c1cc1oc(C)cc12	106.6*
N#CC1=C(SCC(=O)Nc2ccc(F)cc2)NC(=O)C(C#N)C12CCCCC2 (stereo unspecified)	-13.6
CCCc1cc(-n2cnc3ccccc32)n2c(nc3ccccc32)c1C#N	36.6
COc1ccc(CN(C)C[C@H]2Oc3c(NC(=O)Nc4ccccc4)cccc3C(=O)N([C@@H](C)CO)C[C@H]2C)cc1	4.0
COc1ccc(-c2oc3ccc(OC)cc3c(=O)c2O)c(OC)c1	-8.8
Cc1ccc(S(=O)(=O)N2Cc3ccccc3CC2C(=O)Nc2cccc3ccccc23)cc1 (stereo unspecified)	-2.4
C[C@H](CO)N1C[C@H](C)[C@H](CN(C)Cc2ccc(Oc3ccccc3)cc2)Oc2ccc(NS(=O)(=O)c3cn(C)cn3)cc2CC1=O	28.8
Cc1ccc(NC(=O)CC(NCC2CCCO2)C(=O)O)cc1 (stereo unspecified)	-6.2
COc1ccc(CN(C)C[C@@H]2Oc3c(NC(=O)Nc4ccccc4)cccc3C(=O)N([C@H](C)CO)C[C@H]2C)cc1	13.6
C[C@H](CO)N1C[C@H](C)[C@H](CN(C)C(=O)NC2CCCCC2)Oc2ncc(-c3ccccc3)cc2C1=O	23.3
C[C@H]1CN([C@@H](C)CO)C(=O)c2cccc(NC(=O)C3CC3)c2O[C@@H]1CN(C)Cc1ccc(Oc2ccccc2)cc1	93.8*
C[C@@H]1CN([C@H](C)CO)C(=O)Cc2cc(NC(=O)Nc3ccc4c(c3)OCO4)ccc2O[C@H]1CN(C)C	-0.7
C[C@@H]1CN([C@H](C)CO)C(=O)c2cc(NC(=O)NC3CCCCC3)ccc2O[C@@H]1CN(C)Cc1ccc(-c2ccccc2)cc1	-1.8
Cc1ccc2[nH]c(=O)c3cc(C(=O)NCCCN4CCN(c5ccc(F)cc5)CC4)sc3c2c1	22.4
C[C@@H]1CCCCO[C@H](CN(C)S(C)(=O)=O)[C@@H](C)CN([C@H](C)CO)C(=O)c2cc(NC(=O)Cc3ccccc3)ccc2O1	5.2
Cc1onc(-c2ccccc2Cl)c1C(=O)N(Cc1nc(-c2ccccc2)no1)C1CCCCC1	10.7
COc1ccc([Si](C)(C)[C@@H]2[C@@H](CCO)O[C@]3(C(=O)N(Cc4ccccc4)c4ccc(NC(C)=O)cc43)[C@H]2C)cc1	66.8
COc1ccc(C(=O)NCC#N)cc1	10.9
O=C(CCCn1ncn2c(cc3occc32)c1=O)N1CCCCC1	1.1
COC(=O)c1[nH]nc2c1C(=O)N(c1ccc(F)cc1)C2=O	260.1*
COCCOC(=O)N1C(=O)[C@@]2(c3cc(C#CC4(O)CCCCCC4)ccc31)[C@H](C(=O)N1CCN(c3ncccn3)CC1)[C@H]1C(=O)O[C@H](c3ccccc3)[C@H](c3ccccc3)N1[C@@H]2c1ccc(O)cc1	17.0
O=C(Cn1cc(C(=O)C2CC2)c2ccccc21)NCc1cccs1	-6.2
SMILES	U2OS ROS induce
COC(=O)c1ccc2c(c1)C1C3CCC(C3)C1C(c1ccccc1)N2 (stereo unspecified)	30.0
O=C(NCc1ccccc1)c1ccc2c(=O)n(CCC3=CCCCC3)c(=O)[nH]c2c1	44.0
CCC(C)CC(C)/C=C\C1OC2=C(C(=O)OC2(C)O)C(O)C1O (stereo unspecified)	-6.0
COC(=O)c1ccc(-n2nnnc2SCCCC(=O)c2ccc(F)cc2)cc1	-6.7
O=C1CC(SC(=Nc2ccccc2)Nc2ccccc2)C(=O)N1CCc1ccccc1 (stereo unspecified)	-19.8
COc1ccc(CCNc2ccncn2)cc1OC	-8.0
Cc1ccc(-c2cc(C(F)F)n3ncc(C(=O)NCc4cn(C)nc4C)c3n2)cc1	135.1*
COC(=O)c1ccccc1NC(=O)c1nc2nc(C)cc(C(F)F)n2n1	32.2
CC(NC(=O)c1cccc(C(=O)NC(C)c2ccccc2)c1)c1ccccc1 (stereo unspecified)	-13.9
COc1ccc(C(=O)N2CCc3ccccc32)cc1OC	14.4
NC(=O)c1c(-c2ccc(Cl)cc2)csc1NC(=O)CCCc1ccccc1	25.9
CCC(C)NC(=O)c1cc(-c2cccc(OC)c2)no1 (stereo unspecified)	2.7
Cc1cc(/N=C\N(C)C)n2c(nc3ccccc32)c1C#N	47.8
CNCCC=C1c2ccccc2CCc2ccccc21	-10.1
C[C@H]1CN([C@@H](C)CO)C(=O)c2cc(NC(=O)C3CCCCC3)ccc2O[C@@H]1CN(C)Cc1ccc(Oc2ccccc2)cc1	88.9*
C[C@@H]1CN([C@@H](C)CO)C(=O)c2cccc(NC(=O)C3CCOCC3)c2O[C@@H]1CN(C)Cc1ccc(Oc2ccccc2)cc1	10.5
CC(C)=C1C2C=CC1C1C(=O)N(Cc3cccnc3)C(=O)C21 (stereo unspecified)	-6.0
CCN(C(=O)c1ccc2c(c1)CCO2)c1cccc2ccccc12	13.8
